Measurements reported in ChEMBL document CHEMBL4513216, “Probing the Open Global Health Chemical Diversity Library for Multistage-Active Starting Points for Next-Generation Antimalarials” (ACS Infect Dis, 2020).
The campaign covered roughly 65,000 compounds. About 2,100 (3.2%) showed an effect of 50% or more. The median lay at about -52%. For the sample, strong results were picked, then their nearest neighbours and some compounds at random.

test system: Plasmodium falciparum; test: Screen against P. falciparum Asexual Blood Stage (ABS), at 5uM; format: functional, Dd2; conditions: tested at 5 uM

| Compound | INHIBITION [%] |
| --- | --- |
| Cc1oc(-c2ccco2)nc1CC(=O)N1CCN(CC(C)O)CC1 (stereo unspecified) | -65.7 |
| CN(C)C[C@]12COC[C@H]1CN(Cc1ccccn1)C2 | -39.8 |
| CNc1cc(C)nc(N2Cc3cnn(Cc4ccc(F)cc4)c3C2)n1 | 91.9 |
| CN(C)C(=O)[C@@H]1CC[C@@H]2[C@@H](CCN2Cc2ccccn2)O1 | -97.6 |
| OC[C@@H]1CN2CCN(c3ccccn3)C[C@@H]2[C@H]1c1ccccc1 | -7.96 |
| Cc1cnn(CC(C)NCc2cccc(C#N)c2)c1 (stereo unspecified) | -41.8 |
| CN(C)Cc1cc(C2CCCCN2S(=O)(=O)c2cccc(Cl)c2)nn1C (stereo unspecified) | 78.8 |
| Cc1cc(CC(=O)N2CCN(CC3CC3)[C@@H]3CS(=O)(=O)C[C@@H]32)ccc1F | -75.7 |
| CCN(CC)CCNS(=O)(=O)c1cccc(CSC)c1 | 83.4 |
| Cn1cc(CN2CC[C@H]3CO[C@H](CNc4ncccn4)[C@H]3C2)cn1 | -108 |
| c1cnc(N2CCOCC3(CCCN(Cc4cc[nH]n4)C3)C2)nc1 (stereo unspecified) | -63.1 |
| COc1ccc(CN2C[C@@H]3COC[C@@H](N4CCN(C)CC4)[C@@H]3C2)cc1 | 73.9 |
| COc1cc(CNC(c2ccccc2)c2nccn2C)cc(OC)c1 (stereo unspecified) | 75.5 |
| O=C1NCC[C@]12CN(Cc1cccnc1)C[C@H]2c1ccccc1 | -11.5 |
| c1cnc(N2CCO[C@H]3CN(Cc4ccsc4)C[C@H]32)nc1 | 35.9 |
| CN1CCO[C@H]2CN(C(=O)c3ccncc3F)C[C@H]21 | -54.5 |
| CCC(CO)N(Cc1cccc(O)c1)Cc1ccccc1C (stereo unspecified) | 75.2 |
| COc1cc(OC)c(C2SCC(=O)Nc3n[nH]cc32)cc1OC (stereo unspecified) | -189 |
| CCOCc1nc2c(c(N3CCN4CCCC4C3)n1)CCNCC2 (stereo unspecified) | -33.2 |
| Cc1cc(C)cc(CN2C[C@H]3COC[C@H](N4CCN(C)CC4)[C@H]3C2)c1 | 94.1 |
| CCN(C)c1ncc2c(c1C(=O)O)CCN(C1CCOC1)C2 (stereo unspecified) | -4.54 |
| Cc1c(-c2ccccc2)nc2c(c(C)c(C)n2CCN(C)C)c1N | 80.1 |
| COc1cccc(CNCc2cccc(Cl)c2)c1O | 85.2 |
| Cc1cc(CN2C[C@@H]3COC[C@]3(CNC(=O)N(C)C)C2)no1 | -94.8 |
| C[C@@H]1CN(C2CCOCC2)C[C@]12CCN(c1cccnc1)C2=O | -104 |
| CCOCCCNC(=O)c1cn(C(C)(C)C)c2ncccc12 | -151 |

| Compound | INHIBITION [%] |
| --- | --- |
| Cc1ccc(CN2CCC3(CCN(Cc4ccncc4)CC3)CC2)cc1 | 78.3 |
| Cc1ccc(CNCCC(O)(c2nccn2C)C(F)(F)F)o1 (stereo unspecified) | 73.2 |
| O=C(CC(F)(F)F)N1C[C@H]2CCN[C@H]2C1 | -86.8 |
| c1ccc(N2CC3(CCN(Cc4cccnc4)C3)C2)nc1 | -13.8 |
| Cc1ccccc1CC(=O)N1C[C@@H]2CC[C@H]1CN(Cc1cccnc1)C2 | -11.4 |
| Cc1ccc2nc(CN(C)Cc3n[nH]c4c3CCCCC4)[nH]c2c1C | 85.8 |
| CC(C)c1ncc(Cl)c(C(=O)N2CCN3CCCCC3C2)n1 (stereo unspecified) | -158 |
| CC(=O)Nc1cccc(-c2ccccc2CCN)c1 | -108 |
| Nc1ncccc1CN1C[C@H]2CC[C@@H](C1)N(CC1CC1)C2=O | -61.3 |
| COCCN1CCN(Cc2ccncc2)c2ncccc2C1 | 6.88 |
| CN(C(=O)c1ccon1)[C@@H]1CCC[C@@H](Oc2ccccc2)[C@@H]1O | 79.8 |
| CC(=O)C1(c2ccccc2)CCN(C(=O)CC2CNCCO2)CC1 (stereo unspecified) | -44.7 |
| Cc1ccc(N2CCO[C@H]3CN(Cc4ccoc4)C[C@H]32)nn1 | -106 |
| CCCc1nc(N2CCCN3CCC[C@H]3C2)c2cnn(C)c2n1 | -7.45 |
| NC(=O)C1CN(C(=O)Cc2cccnc2)CCN(C2CCOCC2)C1 (stereo unspecified) | -92.3 |
| CCOc1ccc2ccccc2c1CNCC1CCNCC1 | 91.6 |
| COc1cc(C)c(-c2ccc(F)c3c2OC(CN)C3)cc1C (stereo unspecified) | 83.8 |
| Clc1cccc(C2CCN(c3ncnc4c3CCNC4)C2)c1 (stereo unspecified) | 79.6 |
| CC(C)N(C)Cc1cncc2c1CCN(CC(=O)N(C)C)C2 | -31.3 |
| CN1CCO[C@@H]2CN(C(=O)c3ccc4ncccc4c3)CC[C@@H]2C1 | -46.1 |
| Cc1nc(C2CCNCC2)cc(N(C)Cc2cc3cc(F)ccc3[nH]2)n1 | 75.9 |
| c1cnc(N2CC[C@@H]3[C@@H]2CCN3Cc2cccs2)nc1 | -56.7 |
| Cc1ccc(Cl)cc1N1CCC(CNC(=O)CCn2ccnc2)C1 (stereo unspecified) | 84.2 |
| O=C(CC1CC1)N[C@@H]1CN(Cc2ccncc2)C[C@@H]2CCCO[C@@H]21 | -86.8 |
| Cc1cnc(C(=O)N2C[C@H]3CN(Cc4cccnc4)C[C@H]3C2)cn1 | -8.02 |
| CN1CCCCC1c1ccc(-n2ccnc2)nc1 (stereo unspecified) | -5.64 |

| Compound | INHIBITION [%] |
| --- | --- |
| Cc1cc(C)nc(N2CCCC2c2cccnc2)n1 (stereo unspecified) | 0.584 |
| CCCN1CCCC(O)(c2nc(C)c(COc3ccccc3)s2)CC1 (stereo unspecified) | 83.2 |
| CSc1cccc(CN(C)C(=O)c2cccc(C3CCCNC3)c2)c1 (stereo unspecified) | 77.5 |
| Oc1cc(C2CCCCN2Cc2cccs2)nc(-c2ccccn2)n1 (stereo unspecified) | 85.9 |
| CCN1CCN(C)C2(CCN(Cc3cccc(C)n3)CC2)C1=O | -50.7 |
| CC(C)N1CCO[C@H]2CN(C(=O)c3ccccn3)C[C@H]21 | -46.1 |
| O=C1[C@H]2CN(C3CCOCC3)C[C@H]2CN1Cc1ccncc1 | -33.5 |
| OC1(c2ccc(F)cc2)CCN(Cc2ccccc2N2CCCC2)CC1 | 71.9 |
| Cc1nnc([C@@H]2CC[C@@H]3[C@@H](CCN3Cc3ccccn3)O2)o1 | -18 |
| Cc1csc([C@H]2C[C@@H]3CCN(Cc4cc(C)on4)C[C@H]3O2)n1 | -69.7 |
| CCCNC1(c2ccc(Cl)cc2)CCOCC1 | 67.7 |
| CCC(CC)(CN)NC(C)c1ccccc1 (stereo unspecified) | 83.4 |
| CN1CCCC(Cc2cncc(Br)c2)CC1 (stereo unspecified) | -65 |
| NC1CCCCN(Cc2cc(-c3ccccc3OC(F)(F)F)no2)C1 (stereo unspecified) | 71.1 |
| CCN(CC)c1nc(Nc2cccc(C(C)O)c2)nc2ccccc12 (stereo unspecified) | 84.5 |
| Cc1noc(CN2CC=C(c3cnn(C4CCS(=O)(=O)C4)c3)CC2)n1 (stereo unspecified) | -15.1 |
| CC1CN(C)CCN1C(=O)Cc1cc(Cl)c2c(c1)OCCO2 (stereo unspecified) | -23.7 |
| COc1ccccc1CCN(C)Cc1nc(N)nc(N(C)C)n1 | 69.9 |
| CC(C)Nc1ccnc(N2Cc3cnc(C(C)(C)C)nc3C2)n1 | 50.1 |
| CC(C)N1CCO[C@H]2CN(C(=O)Cc3cccs3)C[C@H]21 | -102 |
| Cc1nc(CN2CCOC3(CCCC3)C2)no1 | -138 |
| Cc1cccc2c1ccn2CC(=O)NC[C@@H]1CCCN2CCCC[C@H]12 | 70.9 |
| COc1ccccc1CN1CCC(c2nn(CCN)c3nccnc23)C1 (stereo unspecified) | 75.5 |
| Cc1ccc(CN2CCO[C@@H]3[C@@H](OCc4cccnc4)CC[C@@H]32)o1 | -89.9 |
| CC(=O)N1CCOCC2(CN(Cc3ccccn3)CCO2)C1 (stereo unspecified) | -107 |
| CC(C)N1[C@H](CN(C)C)C[C@@H]2CN(c3ncc(F)cn3)CC[C@@H]21 | 25.4 |

| Compound | INHIBITION [%] |
| --- | --- |
| O=C1CSC(c2ccsc2)c2c(n(C3CCCC3)[nH]c2=O)N1 (stereo unspecified) | -94.4 |
| Cc1cc(CN2CC[C@H]3C[C@@H](C)O[C@@H]3C2)no1 | -71.2 |
| CNC(=O)[C@@H]1C[C@H]2CN(c3ncccn3)C[C@H]2N1C(C)C | -98 |
| Cc1ccc(CN2CCC3(CC2)CCN(Cc2ccco2)CC3)cc1 | 91.7 |
| N#CC1(C(=O)NCC2CCC3(CCNCC3)O2)CC1 (stereo unspecified) | 22.6 |
| C1Cc2nc(CCNc3nc(C4CC4)nc4c3CCNCC4)sc2C1 | 78.5 |
| c1c[nH]c2nc(C3CCCNC3)nc-2c1 (stereo unspecified) | -172 |
| CCN(Cc1c(F)cccc1Cl)c1cc(C2CCNCC2)nc(C)n1 | 76.4 |
| CN1[C@@H]2CC[C@H]1CN(C(=O)c1ccc(-c3ccccc3)[nH]1)CC2 | 79.7 |
| NCC1(c2cccc(C(F)(F)F)c2)CCC1 | 26.1 |
| COC(=O)N1CC2(CCNCC2)c2cc(Cl)ccc21 | 13.1 |
| CCCN1CCN(C(=O)c2cccc(C)n2)[C@H]2CS(=O)(=O)C[C@H]21 | -129 |
| N#CC1(c2ccccc2)CCN(C(=O)C2CCCN(CC(N)=O)C2)CC1 (stereo unspecified) | -116 |
| CN1[C@H](Cn2cccn2)C[C@@H]2CN(Cc3cccs3)CC[C@@H]21 | 75.8 |
| C1CCC(c2nc3c(c(N4CCN5CCCC5C4)n2)CCNCC3)C1 (stereo unspecified) | 77.4 |
| CC(C)[C@@H]1CN(C(=O)C2(c3ccccc3)CCN(C)CC2)C[C@H]1N(C)C | 83.7 |
| COc1cccc([C@@H]2CCN(Cc3[nH]nc(C)c3Cl)C[C@H]2O)c1 | -12.4 |
| c1cncc(OC[C@]23COC[C@H]2CN(C2CCOCC2)C3)c1 | -10.4 |
| CCN1CCC2(CC1)C(=O)Nc1ccc(C(=O)NC)cc12 | -38.9 |
| COc1cccc(CN(C)Cc2[nH]c3ccccc3c2C)c1O | 88.7 |
| O=C(c1ccco1)N1CCO[C@@H]2CNCC[C@@H]2C1 | -138 |
| Cc1cccc(CN2CCC(NCC3CNc4cc(C)nn4C3)CC2)c1 (stereo unspecified) | 86.5 |
| CCN1C[C@@H]2[C@@H](OC)CCN(C(=O)Cc3ccsc3)[C@@H]2C1 | 60 |
